This note sets out measurements from PubChem BioAssay (Tox21).

Assay [1] can be described thus: qHTS assay to identify small molecule agonists of the RXR signaling pathway - cell viability counter screen (AID 1159529). Note: nearly all actives have a fitted effect of over 50% in size. Note: potency is the fitted concentration of half-maximal effect. The method, boiled down: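 HEK 293T RXRa-bla cells, 2% CS-FBS; 5 h settle; cpd 16 h 37 C, 5% CO2; CellTiter-Glo 30 min RT, luminescence. Tetraoctyl ammonium bromide as positive control.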
(qHTS replaces the single test concentration by a dilution series.)

A short description of assay [2]: qHTS assay to identify small molecule antagonists of the retinoid acid receptor (RAR) signaling pathway - cell viability counter screen (AID 1159551). Note: nearly all actives have a fitted effect of over 35% in size. The method, boiled down:
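Cells (C3RL4) are plated, incubated overnight, dosed with compound in DMSO, then given retinol at 1 uM final. After 6 h at 37 C, CellTiter-Glo is added and luminescence read following 30 min at room temperature.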

A short description of assay [3]: qHTS assay to identify small molecule antagonists of the retinoic acid receptor (RAR) signaling pathway (AID 1159552; note: nearly all actives have a fitted effect of over 50% in size; note: potency is the fitted concentration of half-maximal effect). The gist of the method:
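Cells of the C3RL4 line were seeded, incubated overnight, then dosed with compounds in DMSO followed immediately by retinol (1 uM final). Six hours later luciferase detection reagent went in; signal was measured after 30 min at RT.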

The nature of assay [4]: qHTS assay to identify small molecule agonists of the retinoic acid receptor (RAR) signaling pathway (AID 1159553). The gist of the method: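 Seed C3RL4 reporter cells at 1,000 per well and incubate overnight at 37 C. Add compounds in DMSO, incubate 6 hr. Add luciferase reagent, wait 30 min at room temperature, read luminescence.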

Molecules are shown by their SMILES. Records with an inconclusive call do not appear. The source made the active and inactive calls. Calls come from the whole dose curve; as a rule, active = well fitted curve in the direction sought with a large enough effect in the repeat runs; inconclusive = weak or mixed curves; inactive = no such curve, though single readings can be large; an effect the other way counts as inactive or inconclusive.

As to `CCOC(=O)[C@@H](C)Oc1ccc(Oc2nc3ccc(Cl)cc3o2)cc1`, the Potency result in assay [1], in assay [2] and in assay [3] was “inactive” in each case.
As for `CC(=O)CC(c1ccc([N+](=O)[O-])cc1)c1c(O)c2ccccc2oc1=O` (centres undefined), the Potency entry in assay [1] and in assay [2] was “inactive” each time.
For `C=CCOC(=O)/C=C\C(=O)OCC=C`, the Potency entry in assay [1] and in assay [2] was “inactive” throughout.
As to `Cc1ccc(/C=N/n2c(-c3ccccc3)csc2=S)cc1`, the Potency entry in assay [1], in assay [2], in assay [3] and in assay [4] was “inactive” throughout.
Regarding `CO[C@@]12[C@H](COC(N)=O)C3=C(C(=O)C(C)=C(N)C3=O)N1C[C@@H]1N[C@@H]12`, the Potency entry in assay [1] and in assay [2] was “inactive” in each case. For the same compound, the Potency in assay [3] is 10.6 µM (active).
On to `CC(=O)Oc1ccc(C(=C2CCCCC2)c2ccc(OC(C)=O)cc2)cc1`, for which the Potency result in assay [1], in assay [2] and in assay [3] was “inactive” throughout.
Regarding `CCCOc1ccc(S(=O)(=O)N2CCN(CC)CC2)cc1-c1nc2c(CC)n(Cc3ccccn3)nc2c(=O)[nH]1`, the Potency result in assay [1], in assay [2], in assay [3] and in assay [4] was “inactive” in each case.
Take `Cc1ccnc2ccccc12`: the Potency result in assay [1], in assay [2] and in assay [3] was “inactive” each time.
As to `NCC1CCCC(CN)C1` (centres undefined), the Potency result in assay [1], in assay [2], in assay [3] and in assay [4] was “inactive” each time.
Regarding `COc1ccc(C(=O)c2cccc(O)c2)c(OC)c1`, the Potency entry in assay [1], in assay [2], in assay [3] and in assay [4] was “inactive” in each case.
Take `CC(C)(CCl)c1ccccc1`: the Potency entry in assay [1], in assay [2] and in assay [3] was “inactive” each time.
Regarding `CCC(=O)Oc1ccc(/C(CC)=C(\CC)c2ccc(OC(=O)CC)cc2)cc1`, the Potency in assay [1] was 54.9 µM (active). The Potency result in assay [2] and in assay [3] was “inactive” throughout.
For `CNC(=O)N(c1ccccc1)c1ccccc1`, the Potency entry in assay [1], in assay [2], in assay [3] and in assay [4] was “inactive” in each case.
Turning to `O=C(N[C@@H](c1ccccc1)[C@@H]1CCCCN1)c1cccc(C(F)(F)F)c1Cl`, the Potency result in assay [1] and in assay [2] was “inactive” in each case.
